# Data: ChEMBL document CHEMBL5606458, “ASAP - ZIKV NS2B-NS3 protease fluorescence single point” (2024)
# Hit rate of the full screen: of about 2,700 compounds, about 160 (5.9%) showed an effect of 50% or more. This excerpt belongs to a sample that is enriched for strong results.
# Biological target: Nonstructural protein 3 (Zika virus) (UniProt A0A024AXB9)
# Sequence (A0A024AXB9 as listed by the source): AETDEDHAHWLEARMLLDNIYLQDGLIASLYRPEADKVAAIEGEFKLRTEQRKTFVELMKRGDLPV
compound,measurement,setting,value
O=C(O)c1cc(Cl)ccc1NS(=O)(=O)c1ccc(Oc2ccccc2Cl)cc1,inhibition,"PRVABC59, Concentration 15.0 uM, Number of replicates 2.0, Standard deviation 1.019095961302742 %",25.6%
same,inhibition,"PRVABC59, Concentration 49.5 uM, Number of replicates 2.0, Standard deviation 0.595671862422896 %",67%
same,inhibition,"PRVABC59, Concentration 99.01 uM, Number of replicates 2.0, Standard deviation 0.9962463002636517 %",72.9%
same,inhibition,"PRVABC59, Concentration 198.0 uM, Number of replicates 2.0, Standard deviation 0.4898259529465772 %",64.4%
O=C(NCC1CC1)c1cc(Cl)ccc1NS(=O)(=O)c1ccc(Oc2ccccc2Cl)cc1,inhibition,"PRVABC59, Concentration 49.5 uM, Number of replicates 2.0, Standard deviation 1.3484995448740613 %",43%
same,inhibition,"PRVABC59, Concentration 99.01 uM, Number of replicates 2.0, Standard deviation 16.06152873020096 %",40.6%
same,inhibition,"PRVABC59, Concentration 198.0 uM, Number of replicates 2.0, Standard deviation 0.4375207024201935 %",45.6%
CC(C)CNC(=O)c1cc(Cl)ccc1NS(=O)(=O)c1ccc(Oc2ccccc2Cl)cc1,inhibition,"PRVABC59, Concentration 49.5 uM, Number of replicates 2.0, Standard deviation 0.3286348250544809 %",58.6%
same,inhibition,"PRVABC59, Concentration 99.01 uM, Number of replicates 2.0, Standard deviation 0.058762822067828895 %",54.7%
same,inhibition,"PRVABC59, Concentration 198.0 uM, Number of replicates 2.0, Standard deviation 2.167677830824169 %",37.6%
Cc1ccc(CNC(=O)c2cc(Cl)ccc2NS(=O)(=O)c2ccc(Oc3ccccc3Cl)cc2)s1,inhibition,"PRVABC59, Concentration 49.5 uM, Number of replicates 2.0, Standard deviation 0.2822395742136887 %",41.1%
same,inhibition,"PRVABC59, Concentration 99.01 uM, Number of replicates 2.0, Standard deviation 0.310134718781715 %",25.2%
same,inhibition,"PRVABC59, Concentration 198.0 uM, Number of replicates 2.0, Standard deviation 2.1364830937799217 %",-9.71%
NCc1cccc(NC(=O)[C@@H](NC(=O)OCc2ccccc2)C2CCCCC2)c1,inhibition,"PRVABC59, Concentration 49.5 uM, Number of replicates 2.0, Standard deviation 3.670746053577507 %",0.383%
same,inhibition,"PRVABC59, Concentration 99.01 uM, Number of replicates 2.0, Standard deviation 4.852210894307134 %",19.8%
same,inhibition,"PRVABC59, Concentration 198.0 uM, Number of replicates 2.0, Standard deviation 0.07712401232790286 %",99.4%
NCc1cccc(NC(=O)[C@@H](Cc2c[nH]c3ccccc23)NC(=O)OCc2ccccc2)c1,inhibition,"PRVABC59, Concentration 49.5 uM, Number of replicates 2.0, Standard deviation 3.967037724259516 %",6.59%
same,inhibition,"PRVABC59, Concentration 99.01 uM, Number of replicates 2.0, Standard deviation 5.155513103183051 %",30%
same,inhibition,"PRVABC59, Concentration 198.0 uM, Number of replicates 2.0, Standard deviation 1.4247172313715861 %",61.6%
NCc1cccc(NC(=O)c2cccc(NC(=O)OCc3ccccc3)n2)c1,inhibition,"PRVABC59, Concentration 49.5 uM, Number of replicates 2.0, Standard deviation 2.909357334669415 %",5.59%
same,inhibition,"PRVABC59, Concentration 99.01 uM, Number of replicates 2.0, Standard deviation 2.139765153167162 %",18.9%
same,inhibition,"PRVABC59, Concentration 198.0 uM, Number of replicates 2.0, Standard deviation 5.981167842462736 %",37.7%
CCn1ccnc(N[C@@H](Cc2c[nH]c3ccccc23)C(N)=O)c1=O,inhibition,"PRVABC59, Concentration 49.5 uM, Number of replicates 2.0, Standard deviation 1.4026673489298387 %",18.1%
same,inhibition,"PRVABC59, Concentration 99.01 uM, Number of replicates 2.0, Standard deviation 0.19191044848514063 %",31.5%
same,inhibition,"PRVABC59, Concentration 198.0 uM, Number of replicates 2.0, Standard deviation 0.4743186100928729 %",43.7%
NCc1cccc(NC(=O)[C@H]2CCCN(C(=O)OCc3ccccc3)C2)c1,inhibition,"PRVABC59, Concentration 49.5 uM, Number of replicates 2.0, Standard deviation 2.781365363643047 %",3.4%
same,inhibition,"PRVABC59, Concentration 99.01 uM, Number of replicates 2.0, Standard deviation 2.023258788415892 %",8.89%
same,inhibition,"PRVABC59, Concentration 198.0 uM, Number of replicates 2.0, Standard deviation 2.4646681276670943 %",18.5%
NCc1cccc(NC(=O)[C@H]2Cc3ccccc3N2C(=O)OCc2ccccc2)c1,inhibition,"PRVABC59, Concentration 49.5 uM, Number of replicates 2.0, Standard deviation 1.3458327451813832 %",-2.12%
same,inhibition,"PRVABC59, Concentration 99.01 uM, Number of replicates 2.0, Standard deviation 2.0252321038631718 %",4.14%
same,inhibition,"PRVABC59, Concentration 198.0 uM, Number of replicates 2.0, Standard deviation 4.242354762898987 %",47.3%
NCc1cccc(NC(=O)[C@@H](NC(=O)OCc2ccccc2)C(C2CCC2)C2CCC2)c1,inhibition,"PRVABC59, Concentration 49.5 uM, Number of replicates 2.0, Standard deviation 1.6304646588102472 %",8.82%
same,inhibition,"PRVABC59, Concentration 99.01 uM, Number of replicates 2.0, Standard deviation 1.5618151976061267 %",76.8%
same,inhibition,"PRVABC59, Concentration 198.0 uM, Number of replicates 2.0, Standard deviation 0.10609407012035098 %",99.1%
NCc1cccc(NC(=O)[C@H]2COC3(CCOCC3)N2C(=O)OCc2ccccc2)c1,inhibition,"PRVABC59, Concentration 49.5 uM, Number of replicates 2.0, Standard deviation 0.9938813563000084 %",5.38%
same,inhibition,"PRVABC59, Concentration 99.01 uM, Number of replicates 2.0, Standard deviation 1.914429893589366 %",19%
same,inhibition,"PRVABC59, Concentration 198.0 uM, Number of replicates 2.0, Standard deviation 1.323095447640423 %",40.3%
COc1cc(COc2cccnc2F)nc(N2CCNCC2)n1,inhibition,"PRVABC59, Concentration 49.5 uM, Number of replicates 2.0, Standard deviation 3.471530038958882 %",9.4%
same,inhibition,"PRVABC59, Concentration 99.01 uM, Number of replicates 2.0, Standard deviation 1.2510762616041597 %",17.8%
same,inhibition,"PRVABC59, Concentration 198.0 uM, Number of replicates 2.0, Standard deviation 5.474495288404173 %",24.4%
CC[C@H]1CCN(c2nccn(CC)c2=O)C1,inhibition,"PRVABC59, Concentration 49.5 uM, Number of replicates 2.0, Standard deviation 1.4176871370399688 %",4.12%
same,inhibition,"PRVABC59, Concentration 99.01 uM, Number of replicates 2.0, Standard deviation 1.8963080974288338 %",10.6%
same,inhibition,"PRVABC59, Concentration 198.0 uM, Number of replicates 2.0, Standard deviation 0.25647537430637324 %",21.7%
CCn1ccnc(N2C[C@@H](O)[C@H](c3c[nH]c4ccccc34)C2)c1=O,inhibition,"PRVABC59, Concentration 49.5 uM, Number of replicates 2.0, Standard deviation 0.5666151507099095 %",7.52%
same,inhibition,"PRVABC59, Concentration 99.01 uM, Number of replicates 2.0, Standard deviation 0.06434104176194275 %",18.6%
same,inhibition,"PRVABC59, Concentration 198.0 uM, Number of replicates 2.0, Standard deviation 0.18264623400765803 %",34.5%
Nc1nc(CN2CCNCC2)nc2ccccc12,inhibition,"PRVABC59, Concentration 99.9 uM, Number of replicates 2.0, Standard deviation 4.738718872161362 %",-7.53%
c1ccc2c([C@H]3CCN(CC[C@H]4CCCO4)C3)c[nH]c2c1,inhibition,"PRVABC59, Concentration 49.5 uM, Number of replicates 2.0, Standard deviation 2.014848974851422 %",6.42%
same,inhibition,"PRVABC59, Concentration 99.01 uM, Number of replicates 2.0, Standard deviation 1.491910771840746 %",12.4%
same,inhibition,"PRVABC59, Concentration 198.0 uM, Number of replicates 2.0, Standard deviation 1.9789597532326375 %",21.4%
O=C(O)c1cccc(NC(=O)c2cccc(OCc3c(Cl)cccc3Cl)c2)c1,inhibition,"PRVABC59, Concentration 49.5 uM, Number of replicates 2.0, Standard deviation 0.05325743212794187 %",8.22%
same,inhibition,"PRVABC59, Concentration 99.01 uM, Number of replicates 2.0, Standard deviation 0.43176580313712193 %",15.3%
same,inhibition,"PRVABC59, Concentration 198.0 uM, Number of replicates 2.0, Standard deviation 0.7170736679224038 %",28.4%
NCc1ccc(C[C@H](NC(=O)c2ccccc2)C(=O)N2CCCCC2)cc1,inhibition,"PRVABC59, Concentration 49.5 uM, Number of replicates 2.0, Standard deviation 1.7023364994641166 %",7.06%
same,inhibition,"PRVABC59, Concentration 99.01 uM, Number of replicates 2.0, Standard deviation 1.0175975565444826 %",12.7%
same,inhibition,"PRVABC59, Concentration 198.0 uM, Number of replicates 2.0, Standard deviation 2.6267332126099125 %",22%
NCc1ccc(C[C@H](NC(=O)c2ccccc2)C(=O)Nc2cccc(CN)c2)cc1,inhibition,"PRVABC59, Concentration 49.5 uM, Number of replicates 2.0, Standard deviation 1.4806761079016821 %",29.4%
same,inhibition,"PRVABC59, Concentration 99.01 uM, Number of replicates 2.0, Standard deviation 0.13484294125181392 %",48.1%
same,inhibition,"PRVABC59, Concentration 198.0 uM, Number of replicates 2.0, Standard deviation 0.4356460105984289 %",65.1%
